D3 antag: blocks the human D3 dopamine receptor. D3R cells, DiscoveRx beta-arrestin luminescence, antagonist mode; stronger effect = lower value. P35462. actives 2.5% (n = 360,000). AID 652054. max response, negative = inhibition, %; in the data active means max response below about -50%; inconclusive means no clear call, values can overlap the other calls; further: on the % scale 0 is the no-effect control and ±100 the full control effect
Target sequence (P35462 whole entry, looked up): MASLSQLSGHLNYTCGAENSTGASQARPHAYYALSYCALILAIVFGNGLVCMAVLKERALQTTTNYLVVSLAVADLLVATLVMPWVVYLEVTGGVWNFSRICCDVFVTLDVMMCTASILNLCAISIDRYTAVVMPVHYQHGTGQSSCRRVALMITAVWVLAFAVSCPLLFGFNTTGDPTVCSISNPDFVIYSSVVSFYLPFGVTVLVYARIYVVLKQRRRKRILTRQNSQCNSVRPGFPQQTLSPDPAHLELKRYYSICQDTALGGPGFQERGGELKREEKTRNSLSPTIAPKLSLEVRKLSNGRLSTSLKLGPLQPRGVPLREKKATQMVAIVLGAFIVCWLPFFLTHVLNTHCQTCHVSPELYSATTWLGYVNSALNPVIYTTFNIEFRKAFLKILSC
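Cells plated overnight at 1500 cells/well, then exposed to library compounds with dopamine controls for 90 minutes at 37 degrees C. DiscoveRx reagent added for 30–60 minutes at room temperature; luminescence read, quantitative HTS format.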
ClpP mod: qHTS Assay for Activators of ClpP; Potency, µM (doses to about 57.5 µM), without a hit: at the top dose activity change, negative = active; actives 1.9% (n = 340,000); ATP-dependent Clp protease proteolytic subunit (Bacillus subtilis (strain 168)), P80244; AID 651965, 2013; purified B. subtilis ClpP, FRET peptide cleavage, 20 min; active means well fitted falling curve with a large enough effect; inconclusive means small, poorly fitted or top-dose-only effect; inactive means no such curve, though single readings can be large or run the other way; further: potency means the concentration at half of the fitted maximal effect; the source files actives as falling curves though it sought activators and does not explain the sign; nearly all actives have a fitted effect of over 65% in size
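Purified B. subtilis ClpP, 10 microg/mL final in Tris/HCl pH8 with KCl, BSA, glycerol and Tween-20, cleaved an Abz/nitrotyrosine-quenched decapeptide. Fluorescence (ex 320, em 430) was read at 0 and 20 min at room temperature. Delta was normalized to 5.8 microM ADEP and DMSO/no-enzyme controls.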
TDP1 cell CPT: growth inhibition of DT40 Tdp1-/-;hTDP1 cells with camptothecin (screen for TDP1 inhibitors) | chicken DT40 Tdp1-/-;hTDP1 cells + 20 nM CPT, ATP luminescence, 48 h | Potency, µM (highest dose often 46.2 µM), inactives show at the highest dose activity change, negative = growth inhibition, usual class: inhibitors | actives 12% (n = 420,000) | AID 686979; further: potency means the concentration at half of the fitted maximal effect; on the % scale 0 is the no-effect control and ±100 the full control effect; nearly all actives have a fitted effect of over 55% in size
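Chicken DT40 Tdp1-/- cells stably complemented with human TDP1 were seeded at 400 cells/well in medium containing 20 nM camptothecin, exposed to pin-transferred compounds, and grown at 37 °C for at least 48 hr. Viability was read as ATP luminescence.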
DT40 TDP1 no CPT: qHTS for Inhibitors of human tyrosyl-DNA phosphodiesterase 1 (TDP1): qHTS in cells in absence of CPT; DT40 Tdp1-/- hTDP1 cells, no CPT, ATP luminescence, 48 h; AID 686978, 2013; actives 15% (n = 420,000); Potency, µM (highest dose often 46.2 µM), for the others: at the highest dose activity change, negative = growth inhibition, most hits filed as inhibitors; further: potency means the concentration at half of the fitted maximal effect; on the % scale 0 is the no-effect control and ±100 the full control effect; nearly all actives have a fitted effect of over 55% in size
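Growth kinetics read by CellTiter-Glo luminescence after ≥48 hr at 37 °C. Cells: DT40 Tdp1-/- stably carrying human TDP1, 400 per well, compound exposure in the absence of CPT (DMSO vehicle).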
D3 ag: D3 dopamine receptor (human) agonism; actives 0.58% (n = 410,000); D3R DiscoveRx beta-arrestin cells, luminescence, 90 min; max activation, %; AID 652048; in the data active means max activation above about 30%; further: 0% is about no effect
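Cells at 1500/well, incubated overnight, then treated with pinned compounds (dopamine as control) for 90 min at 37 degrees C. DiscoveRx reagent added for 30 - 60 minutes at room temperature; luminescence read.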
IL1B secr inh: inflammasome signaling inhibition, IL-1 beta readout; THP-1 LPS/ATP IL-1B secretion, AlphaLISA, 16 h; stronger effect = lower value; actives 4.7% (n = 360,000); activity change, % at 57.5 µM; in the data active means activity change below about -50%; inconclusive means mostly about -30% to -49%; further: on the % scale 0 is the no-effect control and ±100 the full control effect
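Secreted IL-1B measured by AlphaLISA bead assay after 16 h compound exposure of THP-1 cells; compounds (final up to 57.5 uM) added 1 h before LPS (250 ng/mL) and ATP (1.25 mM) stimulation; lower signal means less secretion.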
Numbers without * were called inactive; ? = inconclusive; · = no result given; ! = not confirmed by another sample; [ ] = dose if it differs, or a comment. A selection: hits, their analogues and other compounds. The true share with any hit is near 21%. Unless noted, the call rests on the fitted dose curve; in most records, active means well fitted inhibition curve with a large enough effect; inconclusive means small, poorly fitted or top-dose-only effect; inactive means flat fitted curve, though single readings scatter.

SMILES | D3 antag | ClpP mod | TDP1 cell CPT | DT40 TDP1 no CPT | D3 ag | IL1B secr inh
CCCCCn1c(=O)[nH]c2cc(C(=O)NCCCN(C)Cc3ccccc3)ccc2c1=O | -6 | -22% | -30% | -27% | -7 | -21
Cc1ccc2c(c1)N(C)/C(=C/c1cccc[n+]1CCO)S2 | -23 | 0% | 1.6µM* | 1.2µM* | -6 | ?
CNC(=O)CSc1nnc(-c2ccccn2)n1Cc1ccco1 | -13 | -4% | -4% | 18% | -4 | 4
COc1ccc(NC(=O)C23CC4CC(C2)CC(c2ccc(C)cc2)(C4)C3)cc1 | 8 | -15% | 29µM* | 23µM* | 5 | -7
CCCOc1ccc(C2=NC(c3ccncc3)=Nc3ccc(C)cc3N2)cc1 | · | -1% | ? | ? | -4 | ·
COc1ccc(CCNCC(O)COc2c(C)cccc2C)cc1OC (configuration not stated) | ? | · | -28% | ? | 3 | -67*
O=C(COC(=O)/C=C/c1cccc([N+](=O)[O-])c1)Nc1cccnc1Cl | -9 | 0% | 2% | -23% | 3 | 3
CCN(c1cccc(C)c1)S(=O)(=O)c1cc(Br)cc2c1N(C(C)=O)C(C)C2 (configuration not stated) | · | 0% | 23µM* | 21µM* | -17 | ·
CC(C)NC(=O)c1ccccc1NC(=O)C1COc2ccccc2O1 (configuration not stated) | 18 | -16% | ? | 21µM* | -1 | 0
COc1ccc(C(=O)N2CCCC(c3nc(-c4ccc(OC)c(OC)c4)no3)C2)c(OC)c1 (configuration not stated) | 15 | 28µM* | ? | ? | 8 | 0
CC(C)(C)OC(=O)N1CCC(C(=O)Nc2ccc(C(=O)NCCc3ccccc3)cc2)CC1 | 8 | -1% | ? | 10µM* | -6 | 28
O=C1NC[C@H](Cc2ccc(O)cc2)N(C[C@@H]2CCCN2C[C@H](Cc2ccc(O)cc2)N2C[C@H](Cc3ccccc3)N(CC3CCCCC3)C(=O)C2=O)C1=O | 6 | 0% | -13% | -18% | -6 | 0
COc1ccc(S(=O)(=O)NCC2CCCN(C(=O)c3cccnc3)C2)cc1 (configuration not stated) | -20 | 0% | 8% | -6% | 7 | 15
C[C@@H]1CN([C@@H](C)CO)C(=O)c2cc(NS(=O)(=O)c3ccc(Cl)cc3)ccc2O[C@H]1CN(C)Cc1ccncc1 | 28 | -1% | 3% | -3% | 2 | -23
CC(C)Oc1ccccc1C1Nc2ccccc2C(=O)N1c1ccc2c(c1)OCCO2 (configuration not stated) | -27 | ? | ? | ? | 6 | -5
CC(NC(=O)CN(c1cccc(C(F)(F)F)c1)S(=O)(=O)c1ccc(Cl)c([N+](=O)[O-])c1)c1ccccc1 (configuration not stated) | -54* | 0% | 4.6µM* | 9.2µM* | -17 | -91*
C[C@H](CO)N1C[C@H](C)[C@H](CN(C)C(=O)c2ccccn2)Oc2cc(C#Cc3ccc(F)cc3)ccc2S1(=O)=O | -2 | -6% | 21µM* | 18µM* | -2 | 0
O=C(NC1CCCC1)c1cn(C2CCN(Cc3cccc4cccnc34)CC2)nn1 | · | · | -12%[9.04 µM] | -14% | · | ·
CCCN(CCC)C(=O)COc1cc(=O)n(CC)c2ccccc12 | -2 | -6% | ? | ? | 0 | 20
CCCCCCP(=O)(O)c1ccccc1 | 12 | 0% | 17% | 4% | 4 | 23
Cc1ccc(C)c(NC(=O)Cn2cc(C(=O)c3ccncc3)c(=O)c3cc(F)ccc32)c1 | · | -4% | -9% | -3% | -7 | ·
Cc1ccccc1N1CCN(Cc2cc3c(cc2[N+](=O)[O-])OCO3)CC1 | -8 | 1% | ? | ? | -17 | 7
CN(Cc1ccccc1)C(=O)c1ccc(NC(=O)Cc2ccc(NC(=O)C3CCCN(S(=O)(=O)c4cccc([N+](=O)[O-])c4)C3)cc2)cc1 (configuration not stated) | 1 | 0% | ? | ? | -6 | 17
CC(=O)N1CCc2cc(S(=O)(=O)NCCCN3CCN(Cc4ccccc4)CC3)ccc21 | ? | -1% | -28% | ? | 4 | -11
COCCn1nnnc1C(c1ccccc1)N1CCN(C)CC1 (configuration not stated) | 38 | 1% | 8% | -2% | -3 | 14
COc1ccc(-c2nn(-c3ccccc3)cc2C(=O)Nc2ccc(C(=O)O)cc2)cc1 | -13 | · | 2% | ? | 1 | -26
Cn1c(N)c(C(=O)COC(=O)CSc2cccc3cccc(Cl)c23)c(=O)n(C)c1=O | 12 | · | -18% | -28% | 11 | 9
Fc1ccc(Cn2c(-c3cccc(Br)c3)nc3ccccc32)cc1 | · | ? | ? | 18µM* | 0 | ·
